Data on 8 compounds can be found in PubChem BioAssay.

A word on the inhibition: it is the relative decrease from the control value, in per cent. One may read the AC50 as the concentration giving half of the maximal activity seen. Broadly, the viability is a read-out of living cells in per cent, often relative to untreated cells.

Structures are written as SMILES. Inconclusive results are not listed. For part of these data: Measured potencies and affinities stand elsewhere. The source made the active and inactive calls.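 The calls were made as follows, unless noted: active = normalized viability below 100% at a tested concentration; inactive = the rest.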

The nature of experiment [1]: antimalarial activity against Dd2 strain (AID 2302;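 active = growth inhibition above 50% at the single 2 µM test dose, taken to imply half-maximal potency below 2 µM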;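 also: 0% = DMSO untreated growth and 100% = chloroquine plus artemisinin killed control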). The conditions noted are these: P. falciparum Dd2 in RBCs, LDH growth readout, 72 h; at 2 µM; stronger effect = higher value.
The nature of experiment [2]: human hepatoma cell viability loss – ATP luminescence, cytotoxicity control for P. falciparum antimalarial project, primary screen (AID 2303;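 active = inhibition above 50%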;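 also: 0% = DMSO wells and 100% = digitonin-killed cells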). The settings on record: HepG2 viability, 24-48 h, at 10 µM, stronger effect = higher value.
The target of experiment [3] is Calcium-dependent protein kinase 1 (Plasmodium falciparum (isolate 3D7)) (UniProt P62344). In words: PfCDPK1 kinase inhibitors, biochemical, TCAMS library (AID 1159585; cut-off not given, nearly all actives have IC50 up to about 0.98 µM;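 also: inhibitors leave more ATP so luminescence rises with inhibition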). The settings on record: recombinant PfCDPK1, Kinase-Glo ATP depletion luminescence. On the technique in general: Kinase-Glo measures the ATP left after a reaction by luminescence.
Chain of Calcium-dependent protein kinase 1 (Plasmodium falciparum (isolate 3D7)) (P62344 whole entry, looked up): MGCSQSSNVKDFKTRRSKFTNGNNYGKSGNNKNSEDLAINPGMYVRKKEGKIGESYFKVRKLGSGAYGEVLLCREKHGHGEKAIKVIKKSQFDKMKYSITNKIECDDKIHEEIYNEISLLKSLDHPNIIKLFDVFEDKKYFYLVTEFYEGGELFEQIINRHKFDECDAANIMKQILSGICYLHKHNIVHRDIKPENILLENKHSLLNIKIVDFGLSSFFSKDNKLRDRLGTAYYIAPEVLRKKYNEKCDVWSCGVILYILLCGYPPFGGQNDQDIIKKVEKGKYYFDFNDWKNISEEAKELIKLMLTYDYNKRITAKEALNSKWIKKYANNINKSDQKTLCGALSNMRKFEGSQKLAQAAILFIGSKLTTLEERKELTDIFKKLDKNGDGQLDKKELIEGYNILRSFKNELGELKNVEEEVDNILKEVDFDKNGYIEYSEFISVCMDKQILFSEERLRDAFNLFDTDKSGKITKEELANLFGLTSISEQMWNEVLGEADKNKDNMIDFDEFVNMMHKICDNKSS
Experiment [4] has as its target Plasmodium falciparum protein kinase 6 (PK6, PF3D7_1337100) (UniProt Q8IDW1). In words: PfPK6 kinase inhibitors, biochemical, TCAMS library (AID 1159586; call rule not given here). The conditions noted are these: recombinant PfPK6, Kinase-Glo ATP depletion luminescence.
Experiment [5] addresses Protein kinase 7 (PK7), Plasmodium falciparum 3D7 (PF3D7_0213400) (UniProt Q7YTF7). In words: inhibition of Plasmodium PK7 catalytic activity – biochemical, TCAMS antimalarial set, Kinase-Glo luminescence (AID 1159587; call rule not given here). The conditions noted are these: recombinant PfPK7, Kinase-Glo ATP depletion luminescence.
Experiment [6] addresses Calcium-dependent protein kinase 4 (Plasmodium falciparum (isolate 3D7)) (UniProt Q8IBS5). In words: PfCDPK4 kinase inhibitors, biochemical, TCAMS library (AID 1159588; cut-off not given, nearly all actives have IC50 up to about 0.91 µM). The settings on record: recombinant PfCDPK4, Kinase-Glo ATP depletion luminescence.
Experiment [7] has as its target L-lactate dehydrogenase (Plasmodium falciparum (isolate CDC / Honduras)) (UniProt Q27743). The experiment can be described thus: PfLDH activity inhibition – cell lysate, 3D7 strain, counter-screen for P. falciparum growth inhibition project (AID 2304; call rule not given here;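 also: 0% = vehicle and 100% = reference inhibitor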). The conditions noted are these: P. falciparum 3D7 crude extract, LDH APAD/NBT absorbance; at 2 µM; stronger effect = higher value. For orientation: Counterscreens check selectivity or assay interference.

A short description of experiment [8]: inhibition of 3D7 malaria parasite growth – strain 3D7 (AID 2306; call rule not given here;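 also: 0% = DMSO wells and 100% = chloroquine plus artemisinin control wells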). The conditions noted are these: P. falciparum 3D7 erythrocytic growth, LDH absorbance, 72 h; at 2 µM; stronger effect = higher value.
The nature of experiment [9]: viability loss in pontine glioma line – cell-based, SU-DIPG-XVII, MIPE5.0, CellTiter-Glo, qHTS, dose response (AID 1347060; cut-off not given, nearly all actives have AC50 up to about 26 µM;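 also: cells exposed to compound for 48 hours before viability readout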). The settings on record: CellTiter-Glo ATP luminescence. For orientation: Cellular ATP, detected with luciferase, serves as a proxy for viable cell number.
Experiment [10] is described as follows: viability loss in pontine glioma line – cell-based, SU-DIPG-IV, MIPE4.0, CellTiter-Glo, qHTS, dose response (AID 1347063; cut-off not given, nearly all actives have AC50 up to about 30 µM;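 also: compound exposure lasted 48 hours before the viability readout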). The settings on record: CellTiter-Glo ATP luminescence.
Experiment [11] can be described thus: viability loss in pontine glioma line – cell-based, SU-DIPG-XIII, MIPE5.0, CellTiter-Glo, qHTS, dose response (AID 1347064; cut-off not given, nearly all actives have AC50 up to about 23 µM;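 also: cells exposed to compound for 48 hours before the viability read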). The conditions noted are these: CellTiter-Glo ATP luminescence.
Experiment [12] in a line: viability loss in pontine glioma line – cell-based, SU-DIPG-XXV, MIPE5.0, CellTiter-Glo, qHTS, dose response (AID 1347065; cut-off not given, nearly all actives have AC50 up to about 26 µM;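 also: cells exposed to compound for 48 hours before ATP readout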). The conditions noted are these: CellTiter-Glo ATP luminescence.
Experiment [13] in a line: growth inhibition of DIPG cells – cell-based, MIPE4.0 library, CellTiter-Glo luminescence, qHTS (AID 1347066; cut-off not given, nearly all actives have AC50 up to about 30 µM;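 also: cells exposed to compound for 48 hours before readout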). The settings on record: SU-DIPG-VI viability, CellTiter-Glo ATP luminescence.
The nature of experiment [14]: JHH-DIPG-1 glioma cell viability, MIPE5.0 library, CellTiter-Glo luminescence, qHTS (AID 1347067; cut-off not given, nearly all actives have AC50 up to about 26 µM;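 also: cells exposed to compound for 48 hours before readout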). The conditions noted are these: JHH-DIPG-1 glioma viability, CellTiter-Glo ATP luminescence.
Experiment [15] in a line: viability loss with induced miR-34 in A549 – imaging, A549 dox-inducible miR-34, nuclei and caspase counts, primary screen (AID 1347080;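 active = compounds whose cell count with miR-34 switched on is under 0.7 times the count with it off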). The settings on record: A549 miR-34 inducible, Hoechst nuclei count, 48 h.
A short description of experiment [16]: compounds altering HSF1 focus formation in cells – imaging, Selleck Cancer Library (AID 1347162; in the data active = plate-normalised HSF1 focus index below about 0.46). The settings on record: human cells, HSF1 nuclear foci imaging, at 10 µM; SSMD: measured here: HSF1 foci SSMD mean; cell count: measured here: cell number; plate-normalised HSF1 focus index: stronger effect = lower value.
A short description of experiment [17]: MELAS cybrid and Rieske KO viability enhancers – cell-based, MELAS cybrids, Rieske KO mouse fibroblasts, CellTiter-Glo, primary screen (AID 1508586;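 active = mean z-score across replicates of 1.96 or higher in either the MELAS or the Rieske mutant cell line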;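 also: z relative to plate mean and SD of compound and empty wells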). The conditions noted are these: low glucose.
The nature of experiment [18]: drug combination growth inhibition, ovarian cancer – cell-based, oncology-focused library, rucaparib conditional, profiling panel (AID 1508598). The conditions noted are these: patient-derived ovarian cancer cells, CellTiter-Glo viability, 144 h, stronger effect = lower value.

Chain of L-lactate dehydrogenase (Plasmodium falciparum (isolate CDC / Honduras)) (Q27743 whole entry, looked up): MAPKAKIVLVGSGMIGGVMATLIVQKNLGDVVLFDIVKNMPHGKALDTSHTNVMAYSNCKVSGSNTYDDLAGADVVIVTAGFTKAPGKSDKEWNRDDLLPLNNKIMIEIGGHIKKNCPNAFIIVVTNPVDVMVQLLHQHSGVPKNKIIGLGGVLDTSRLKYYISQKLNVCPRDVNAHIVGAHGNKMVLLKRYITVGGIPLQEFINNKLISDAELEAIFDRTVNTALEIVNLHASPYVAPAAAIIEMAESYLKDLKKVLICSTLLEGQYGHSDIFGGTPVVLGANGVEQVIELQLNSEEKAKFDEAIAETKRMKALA
Chain of Calcium-dependent protein kinase 4 (Plasmodium falciparum (isolate 3D7)) (Q8IBS5 whole entry, looked up): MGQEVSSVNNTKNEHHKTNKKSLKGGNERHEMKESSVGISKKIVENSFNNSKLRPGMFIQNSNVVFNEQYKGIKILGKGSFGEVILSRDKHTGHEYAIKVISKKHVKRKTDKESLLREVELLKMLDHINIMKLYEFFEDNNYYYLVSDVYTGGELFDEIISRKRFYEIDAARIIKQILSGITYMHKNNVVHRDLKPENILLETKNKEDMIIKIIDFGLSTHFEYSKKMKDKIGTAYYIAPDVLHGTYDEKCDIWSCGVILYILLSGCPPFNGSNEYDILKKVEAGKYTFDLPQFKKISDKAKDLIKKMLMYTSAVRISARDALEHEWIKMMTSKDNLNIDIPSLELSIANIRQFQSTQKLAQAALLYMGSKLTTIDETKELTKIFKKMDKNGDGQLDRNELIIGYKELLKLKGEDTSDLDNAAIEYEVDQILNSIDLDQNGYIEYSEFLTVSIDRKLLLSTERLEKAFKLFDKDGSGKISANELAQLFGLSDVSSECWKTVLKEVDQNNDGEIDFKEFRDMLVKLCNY
Chain of Plasmodium falciparum protein kinase 6 (PK6, PF3D7_1337100) (Q8IDW1 1-305): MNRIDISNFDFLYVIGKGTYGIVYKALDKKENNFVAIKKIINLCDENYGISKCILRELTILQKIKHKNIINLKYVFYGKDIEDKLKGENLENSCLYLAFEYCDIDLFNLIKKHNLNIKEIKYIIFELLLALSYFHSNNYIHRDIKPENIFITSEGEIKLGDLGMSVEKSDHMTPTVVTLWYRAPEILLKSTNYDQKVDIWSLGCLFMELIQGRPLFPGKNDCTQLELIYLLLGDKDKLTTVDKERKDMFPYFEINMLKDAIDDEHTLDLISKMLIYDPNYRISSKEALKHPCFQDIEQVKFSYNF
Chain of Protein kinase 7 (PK7), Plasmodium falciparum 3D7 (PF3D7_0213400) (Q7YTF7 1-343): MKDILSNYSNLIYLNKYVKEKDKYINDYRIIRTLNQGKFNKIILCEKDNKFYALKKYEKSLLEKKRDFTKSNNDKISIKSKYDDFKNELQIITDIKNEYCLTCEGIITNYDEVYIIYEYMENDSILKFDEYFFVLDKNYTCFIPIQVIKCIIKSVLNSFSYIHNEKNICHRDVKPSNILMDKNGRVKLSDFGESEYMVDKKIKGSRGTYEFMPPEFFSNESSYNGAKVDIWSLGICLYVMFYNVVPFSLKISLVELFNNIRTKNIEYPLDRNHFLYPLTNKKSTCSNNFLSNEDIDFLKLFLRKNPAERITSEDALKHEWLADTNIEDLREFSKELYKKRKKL

For the compound `Cc1cnc(N)c(/C=C/c2cncc(C(=O)NCCc3ccc(Cl)cc3Cl)c2)c1`, the growth inhibition in experiment [1] is 100% (active). Also, the inhibition in experiment [2] is 2% (inactive). For the same compound, the outcome in experiment [3], in experiment [4], in [5] and in experiment [6] was inactive.
With `C[C@H](Cc1ccc(C[C@@H](C)NCC(O)c2cc(Cl)c(N)c(Cl)c2)cc1)NCC(O)c1cc(Cl)c(N)c(Cl)c1` (stereo partly drawn), the growth inhibition is 50% (active) in experiment [1] and 98% (active) in experiment [8]. Further, the inhibition in [2] was 26% (inactive); in experiment [7], -3% (inactive). Besides, the outcome in experiment [3], in [4], in experiment [5] and in [6] was inactive.
In the case of `Cc1ccccc1C1CCN(C2CCC(NC(=O)/C=C/c3cccc(F)c3)CC2)CC1` (stereo not drawn), the results for the growth inhibition in experiment [1] and in experiment [8] were 38% (inactive) and 84% (active), respectively. Also, the inhibition in experiment [2] is 46% (inactive); in experiment [7] it was -3% (inactive). In addition, the result in [3], in experiment [4], in experiment [5] and in [6] was inactive.
Regarding `O=C(NCCCCCN1CCC(c2c[nH]c3ccccc23)CC1)Nc1ccc(I)cc1`, the values for the growth inhibition in experiment [1] and in experiment [8] were -1% (inactive) and 100% (active), respectively. Moreover, the inhibition in experiment [2] was 51% (active); in experiment [7], 2% (inactive). For the same compound, the outcome in experiment [3], in experiment [4], in experiment [5] and in experiment [6] was inactive.
`Oc1ccc(Cl)cc1CN1CCCC(COC(c2ccc(F)cc2)c2ccc(F)cc2)C1` (stereo not drawn): the figures for the growth inhibition in experiment [1] and in experiment [8] were 100% (active) and 98% (active), respectively. Moreover, the inhibition was 20% (inactive) in [2] and 3% (inactive) in experiment [7]. For the same compound, the result in [3], in experiment [4], in [5] and in [6] was inactive.
For `O=C(Cn1cc(C=C2SC(=NC3CCCC3)N(C3CCCC3)C2=O)c2ccccc21)N1CCCC1`, the growth inhibition in experiment [1] and in experiment [8] was 100% (active) in each case. For the same compound, the results for the inhibition in experiment [2] and in experiment [7] were 5% (inactive) and -1% (inactive), respectively. Further, the outcome in experiment [3], in experiment [4], in experiment [5] and in experiment [6] was inactive.
With `CCOC(=O)C(C)(C)Oc1ccc(C(=C2CC(C)(C)CC(C)(C)C2)c2ccc(O)cc2)cc1`, the growth inhibition in experiment [1] is 78% (active); in [8] it was 92% (active). Further, the inhibition is -3% (inactive) in experiment [2] and 1% (inactive) in [7]. In addition, the outcome in [3], in [4], in [5] and in experiment [6] was inactive.
Consider `FC(F)c1nc2ccccc2n1-c1nc(N2CCOCC2)nc(N2CCOCC2)n1`, for which the growth inhibition in [1] and in experiment [8] was 99% (active) in each case. Moreover, the inhibition in experiment [2] is 47% (inactive); in experiment [7], -2% (inactive). Besides, the outcome in experiment [3], in experiment [4], in [5] and in [6] was inactive. Besides, the half-maximal activity concentration (AC50) in [9] was 742 nM (active); in experiment [10] it was 235 nM (active); in experiment [11], 833 nM (active); in experiment [12] it was 417 nM (active); in experiment [13], 3320 nM (active); in [14], 2950 nM (active). Moreover, the fold change was 0.814 (inactive) in experiment [15] (stronger effect = lower value, cell number ratio, induced over uninduced) and 0.918 in experiment [15] (measured here: relative caspase fold change +Dox/-Dox). Besides, the cell count was 1920 in [15] (measured here: total cells with miR-34 induction, stronger effect = lower value); 2350 in experiment [15] (measured here: total cells without miR-34 induction); 6850 in [16]. In experiment [16], this compound displayed an SSMD of -0.274. Besides, in experiment [16], the plate-normalised HSF1 focus index is 0.994 (inactive). For the same compound, the z-score in experiment [17] (MELAS cybrid survival, CellTiter-Glo 48 h, stronger effect = higher value) is 2.99 (active); in [17] (Rieske KO mouse fibroblast survival, CellTiter-Glo 72 h) it was -0.193. Further, the viability in experiment [18] (at 0.000305 µM, OCI-C5x cells, with rucaparib 10 µM, 100% = cells with rucaparib alone) is 125% (inactive); in experiment [18] (at 0.000305 µM, OCI-C5x cells, without rucaparib) it was 124% (inactive); in experiment [18] (at 0.000305 µM, OCI-P5x cells, with rucaparib 20 µM, 100% = cells with rucaparib alone), 88.5% (active); in experiment [18] (at 0.000305 µM, OCI-P5x cells, without rucaparib) it was 82.7% (active); in experiment [18] (at 0.00122 µM, OCI-C5x cells, without rucaparib), 119% (inactive); in [18] (at 0.00122 µM, OCI-P5x cells, with rucaparib 20 µM, 100% = cells with rucaparib alone) it was 75.5% (active). Besides, the viability was 34.1% (active) in [18] (at 0.00122 µM, OCI-P5x cells, without rucaparib); 115% (inactive) in experiment [18] (at 0.00488 µM, OCI-C5x cells, with rucaparib 10 µM, 100% = cells with rucaparib alone); 120% (inactive) in experiment [18] (at 0.00488 µM, OCI-C5x cells, without rucaparib); 93.4% (active) in experiment [18] (at 0.00488 µM, OCI-P5x cells, with rucaparib 20 µM, 100% = cells with rucaparib alone); 97.4% (active) in experiment [18] (at 0.00488 µM, OCI-P5x cells, without rucaparib); 122% (inactive) in experiment [18] (at 0.0195 µM, OCI-C5x cells, with rucaparib 10 µM, 100% = cells with rucaparib alone). Moreover, the viability in [18] (at 0.0195 µM, OCI-C5x cells, without rucaparib) is 116% (inactive); in experiment [18] (at 0.0195 µM, OCI-P5x cells, with rucaparib 20 µM, 100% = cells with rucaparib alone), 94.1% (active); in [18] (at 0.0195 µM, OCI-P5x cells, without rucaparib), 90.9% (active); in [18] (at 0.0781 µM, OCI-C5x cells, with rucaparib 10 µM, 100% = cells with rucaparib alone), 126% (inactive); in experiment [18] (at 0.0781 µM, OCI-C5x cells, without rucaparib), 117% (inactive); in experiment [18] (at 0.0781 µM, OCI-P5x cells, with rucaparib 20 µM, 100% = cells with rucaparib alone), 89.9% (active). In addition, the viability is 93% (active) in experiment [18] (at 0.0781 µM, OCI-P5x cells, without rucaparib); 128% (inactive) in experiment [18] (at 0.313 µM, OCI-C5x cells, with rucaparib 10 µM, 100% = cells with rucaparib alone); 111% (inactive) in experiment [18] (at 0.313 µM, OCI-C5x cells, without rucaparib); 88.2% (active) in [18] (at 0.313 µM, OCI-P5x cells, with rucaparib 20 µM, 100% = cells with rucaparib alone); 84.5% (active) in [18] (at 0.313 µM, OCI-P5x cells, without rucaparib); 107% (inactive) in experiment [18] (at 1.25 µM, OCI-C5x cells, with rucaparib 10 µM, 100% = cells with rucaparib alone). Further, the viability is 126% (inactive) in experiment [18] (at 1.25 µM, OCI-C5x cells, without rucaparib); 42% (active) in experiment [18] (at 1.25 µM, OCI-P5x cells, with rucaparib 20 µM, 100% = cells with rucaparib alone); 62.9% (active) in experiment [18] (at 1.25 µM, OCI-P5x cells, without rucaparib); 25.2% (active) in experiment [18] (at 5 µM, OCI-C5x cells, with rucaparib 10 µM, 100% = cells with rucaparib alone); 45.8% (active) in experiment [18] (at 5 µM, OCI-C5x cells, without rucaparib); 8.53% (active) in [18] (at 5 µM, OCI-P5x cells, with rucaparib 20 µM, 100% = cells with rucaparib alone). The viability in experiment [18] (at 5 µM, OCI-P5x cells, without rucaparib) is 15.4% (active).
